“And” between values parts separate entries of the source, which are not always exact repeats. Identical values can stand only once. The source made the active and inactive calls. Rule for the calls: active = hit-call score of the fitted dose curve at least 0.9, where 1 is the maximum; inactive = score below 0.9.
read-out: E-selectin (Homo sapiens) (UniProt P16581); experiment: BSK_SAg_Eselectin: BioMAP Diversity Plus: SAg Assay for Eselectin Biomarker Activity (AID 2283091); details: primary human HUVEC with PBMC; actives raise or lower the signal
Method: BSK_SAg is a cell-based, multiplexed-readout assay that uses umbilical vein endothelium and peripheral blood mononuclear cells, a human vascular primary cell co-culture, with measurements taken at 24 hours after chemical dosing in a 96-well plate.BSK_SAg_Eselectin is an assay component measured in the BSK_SAg assay. It measures E-selectin antibody related to regulation of gene expression using ELISA technology.Data from the assay component BSK_SAg_Eselectin was analyzed into 1 assay endpoint. This assay endpoint, BSK_SAg_Eselectin, was analyzed with bidirectional fitting relative to DMSO as the negative control and baseline of activity. Using a type of binding reporter, gain or loss-of-signal activity can be used to understand changes in the signaling as they relate to the gene SELE. Furthermore, this assay endpoint can be referred to as a primary readout, because this assay has produced multiple assay endpoints where this one serves a signaling function. To generalize the intended target to other relatable targets, this assay endpoint is annotated to the cell adhesion molecules intended target family, where the subfamily is selectins.
The levels of cell surface (or secreted, indicated by the prefix "s") biomarker endpoints were measured by ELISA. Overt cytotoxicity to cells in confluent adherent cultures (all systems other than the BT system) was assessed by measuring total protein levels using sulforhodamine B (SRB) staining in parallel cultures at the time of biomarker measurements, indicated as SRB endpoints. For proliferation assays for adherent cell types, individual cell types are cultured at sub-confluence and relative cell numbers quantified by SRB staining at time points optimized for each system (48 h: 3C and CASM3C systems; 72 h: BT and HDF3CGF systems; 96 h: SAg system). SRB was performed by staining cells with 0.1% SRB after fixation with 10% TCA and reading wells at 560 nm.Viability and proliferation of PBMC (T cells) was quantified by Alamar Blue reduction for the SAg and BT systems. For PBMC viability (referred to as PBMC Cytotoxicity within the assay endpoint names), cells were plated (75,000/well in a 96-well plate) and then chemical samples added for 1 h before addition of activators, SEB and TSST-1 (20 ng/mL final concentration each). Cells were incubated for 90 h. Then, Alamar Blue (20 uL/well) (Invitrogen, Cat DAL1100) was added for 6 h, and the plates were read with a fluorescence microplate reader at 546/580 nm (excitation/emission). For PBMC proliferation, cells were plated and activated as above but incubated for only 16 h prior to addition of Alamar Blue. Plates were read after 6 h.

Sequence of E-selectin (Homo sapiens) (P16581 whole entry, looked up): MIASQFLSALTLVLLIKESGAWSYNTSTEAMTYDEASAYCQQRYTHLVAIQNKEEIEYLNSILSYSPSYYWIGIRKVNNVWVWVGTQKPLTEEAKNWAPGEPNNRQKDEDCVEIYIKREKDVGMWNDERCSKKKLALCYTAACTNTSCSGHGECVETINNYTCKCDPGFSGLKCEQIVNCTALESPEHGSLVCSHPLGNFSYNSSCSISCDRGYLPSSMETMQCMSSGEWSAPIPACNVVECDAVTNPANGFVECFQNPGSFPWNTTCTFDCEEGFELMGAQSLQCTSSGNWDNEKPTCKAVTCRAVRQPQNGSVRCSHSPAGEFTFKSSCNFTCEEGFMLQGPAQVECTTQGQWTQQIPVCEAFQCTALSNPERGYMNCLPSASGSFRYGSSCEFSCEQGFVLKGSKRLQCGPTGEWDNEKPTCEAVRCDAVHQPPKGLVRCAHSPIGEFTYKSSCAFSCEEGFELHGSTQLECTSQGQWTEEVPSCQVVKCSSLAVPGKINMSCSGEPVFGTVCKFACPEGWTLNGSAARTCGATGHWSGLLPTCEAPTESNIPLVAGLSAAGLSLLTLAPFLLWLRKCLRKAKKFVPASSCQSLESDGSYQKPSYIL

SMILES	outcome	AC50
CC(O)CN(CCN(CC(C)O)CC(C)O)CC(C)O (stereo not given)	inactive	
COc1ccc(-n2nc(C(F)F)cc2-c2ccc(S(C)=O)cc2)cc1 (stereo not given)		1.21 µM (active)
CCCCCCCCCCCCCCCO		33.5 µM (active)
CCCCC(CC)COC(=O)CCCCCCCCC(=O)OCC(CC)CCCC (stereo not given)	inactive	
O=C(O)CC(O)C(=O)O (stereo not given)	inactive	
CC(C)=CCC/C(C)=C\CO	inactive	
CNCc1ccc(NC(=O)c2c[nH]c3c2C(=O)CCC3)cc1	inactive	
COC(=O)c1ccccc1O	inactive	
CC(C)=CCCC(C)=CC=O	inactive	
CC1=CC(=O)CC(C)(C)C1	inactive	
Cn1cnc([N+](=O)[O-])c1Sc1ncnc2nc[nH]c12		6.91 µM (active) and 12.6 µM (active) and 16.9 µM (active)
O=C1CCCCCN1	inactive	
CCCC(=O)OCC	inactive	
O=c1[nH]c2ccc(S(=O)CCN3CCC(Cc4ccc(F)cc4)CC3)cc2o1 (stereo not given)	inactive	
CCCCC(CC)COC(=O)c1ccc(C(=O)OCC(CC)CCCC)cc1 (stereo not given)	inactive	
CC(=O)OCCC(C)C	inactive	
CC(C)c1cccc(C(C)C)c1N1C(=O)c2ccc(O)cc2C1=O		30.9 µM (active)
CNS(=O)(=O)c1cc(C(=O)N2CCC(CCN3C4CCC3CC(n3c(C)nc5ccccc53)C4)(c3cccc(F)c3)CC2)c(Cl)cc1F (stereo not given)	inactive	
Fc1ccccc1[C@@H](F)COC1CCC(Nc2ncnc3[nH]ncc23)CC1 (stereo not given in full)	inactive	
CC1(C)C(=O)N(Br)C(=O)N1Br	inactive	

SMILES	outcome	AC50
CCCCCCCCO	inactive	
C1=CCCC=CCCC=CCC1	inactive	
CCN(C(=O)c1cc(C)cc(OC[C@H](C)Nc2ccncc2)c1)C(C)C	inactive	
C=CCCCCCCCCC(=O)O	inactive	
CCOC(=O)CC(CC(=O)OCC)(OC(C)=O)C(=O)OCC	inactive	
CC(=O)OC[C@H]1O[C@@](COC(C)=O)(O[C@H]2O[C@H](COC(C)=O)[C@@H](OC(C)=O)[C@H](OC(C)=O)[C@H]2OC(C)=O)[C@@H](OC(C)=O)[C@@H]1OC(C)=O	inactive	
Cc1ccc(N)cc1O		6.15 µM (active)
O=C(NS(=O)(=O)/C=C/c1ccccc1)c1ccc(F)cc1Cl	inactive	
Cn1c(=O)cc(Oc2ccc(F)cc2F)c2cnc(NCC(C)(C)O)nc21	inactive	
Nc1cccc(N)c1	inactive	
CC(C)CCCCCCOC(=O)c1ccc(C(=O)OCCCCCCC(C)C)c(C(=O)OCCCCCCC(C)C)c1	inactive	
CCNc1ccccc1	inactive	
CC/C(=C\C(=N/O)C(N)=O)C(C)[N+](=O)[O-] (stereo not given)	inactive	
CCc1cc(SCc2sc(-c3ccc(C(F)(F)F)cc3)nc2CN2CCN(c3ccc(OC)cc3)CC2)ccc1OCC(=O)O		12.2 µM (active)
O=C1CCC(N2C(=O)c3ccccc3C2=O)C(=O)N1 (stereo not given)	inactive	
COC(=O)CC(=O)OC	inactive	
O=C(O)c1cc(N=Nc2ccc(S(=O)(=O)Nc3ccccn3)cc2)ccc1O	inactive	
CC(C)CCO	inactive	
CN(C)c1ccc(N=NS(=O)(=O)O)cc1	inactive	
COc1ccc2sc(C(=O)Nc3nnn[nH]3)c(OC(C)C)c2c1		30 µM (active)
